# Source: PubChem BioAssay (Tox21)
# Results filed as inconclusive are left out. Unmarked numbers belong to inactive results. Calls of active or inactive are those of the source. Calls come from the whole dose curve; as a rule, active = well fitted activation curve with a large enough effect in the repeat runs; inconclusive = weak or mixed curves; inactive = flat fitted curve, though single readings scatter.
# Experiment: A CellTox Green Cytotoxicity Assay to monitor cytotoxicity in HEK293 cells - 24 hour (AID 1224875); note: nearly all actives have a fitted effect of over 45% in size
# Conditions: CellTox Green fluorescence; series mostly up to 76.8 µM; activity change: at the top concentration
# From the text: National Center for Advancing Translational Sciences [NCATS]
# NIH Chemical Genomics Center [NCGC]
# U.S. Environmental Protection Agency [EPA]
# National Institutes of Environmental Health Sciences [NIEHS]
# National Toxicology Program [NTP]
# Cell-based models are critical for drug discovery. Determining the natural cytotoxic effects resulting from test compounds is an essential research activity. A CellTox Green Cytotoxicity Assay to monitor cytotoxicity in real time of continues cell culture during 40 hours of the compound treatment was used to screen Tox21 10K library compounds in Hek293 cells. CellTox Green Cytotoxicity Assay is a nonlytic, homogeneous, biofluorescent method to measure cytotoxicity in cell culture after experimental manipulation. The assay system uses a proprietary asymmetric cyanine dye that is excluded from viable cells but preferentially stains the dead cell's DNA. […] Viable cells produce no appreciable increases in fluorescence. Therefore, the fluorescence signal produced by the binding interaction with dead cell DNA is proportional to cytotoxicity.
# The mixture of Hek293 cell suspension and reagents were dispensed at 600cells/6 ul/well in 1536-well tissue culture treated black solid bottom plates using a Multidrop dispenser. After the assay plates were incubated at a 37 C/5% CO2 incubator for 5 hours, 23 nL of compounds dissolved in DMSO, positive and negative controls was transferred to the assay plate by a pintool work station. The plates were incubated at 37 C for 40 hours. The fluorescence intensity were measured at 0h, 8h, 16h, 24h, 32h and 40h time points using ViewLux plate reader during compound treatment.
# % is set by controls: 0 for no effect and ±100 for the full control effect; potency is the fitted concentration of half-maximal effect.
SMILES,activity change,Potency
CCC(C)n1c(=O)[nH]c(C)c(Br)c1=O (stereo not given),-0.693%,
NC1=NC(=O)C(c2ccccc2)O1 (stereo not given),"-0.938% [at 35.3 µM, hits give high values]",
C[C@@H]1CN(C2CCC(C#N)(c3ccc(F)cc3)CC2)CC[C@]1(C(=O)O)c1ccccc1 (stereo not given in full),"1.08% [at 35.3 µM, hits give high values]",
c1cc2c(c(N3CCNCC3)c1)OCCO2,"-4.28% [at 35.3 µM, hits give high values]",
CNC(=O)Oc1c(C(C)(C)C)cc(C)cc1C(C)(C)C,17.2%,
CCOP(=S)(OCC)Oc1nc(Cl)n(C(C)C)n1,-5.37%,
COc1cc2c(cc1OC)[C@@]13CCN4CC5=CCO[C@H]6CC(=O)N2[C@H]1[C@H]6[C@H]5C[C@H]43,-0.107%,
OCCSCSCCO,0.323%,
CC(N)=S,-3.05%,
COP(=S)(OC)Oc1c(Cl)cc(C)cc1Cl,-1%,
[As]#[In],-9.01%,
Cc1cccc(C#N)c1,-4.91%,
C#CCN1C(=O)COc2cc(F)c(N3C(=O)C4=C(CCCC4)C3=O)cc21,-5.61%,
CCOP(=S)(Oc1cnc(C(C)(C)C)nc1)OC(C)C (stereo not given),20.4%,
Nc1c(Br)cc([N+](=O)[O-])cc1[N+](=O)[O-],-10.6%,
CC(COc1ccc(Oc2ccccc2)cc1)Oc1ccccn1 (stereo not given),-8.67%,
O=[N+]([O-])c1ccc2c3c(cccc13)CC2,9.89%,
CCOC(=O)C(c1c(O)c2ccccc2oc1=O)c1c(O)c2ccccc2oc1=O,"-5.78% [at 35.3 µM, hits give high values]",
O=C1OC(c2ccc(O)c(S(=O)(=O)O)c2)(c2ccc(O)c(S(=O)(=O)O)c2)c2c(Br)c(Br)c(Br)c(Br)c21,"1.12% [at 35.3 µM, hits give high values]",
Nc1cc(Cl)ccc1O,-7.46%,

SMILES,activity change,Potency
CC(C)[N+](=O)[O-],0.821%,
CCCCP(CCCC)CCCC,-0.127%,
COCC(=O)N(c1c(C)cccc1C)N1CCOC1=O,-0.801%,
Cc1cnc[nH]1,-1.74%,
CNCC(=O)c1ccc(O)c(O)c1,"1.57% [at 35.3 µM, hits give high values]",
CCC#N,-1.23%,
COc1ncc(F)c2nc(S(=O)(=O)Nc3c(F)cccc3F)nn12,,12.4 µM (active)
O=c1oc2ccccc2c(O)c1C1CCCc2ccccc21 (stereo not given),-18.4%,
Nc1cc2c3c(c1)C(c1ccccc1)=N[C@@H](NC(=O)c1cccnc1)C(=O)N3CC2,-16%,
O=C(O)c1ccc2[nH]cc(CCCCN3CC=C(c4ccccc4)CC3)c2c1,"0.825% [at 35.3 µM, hits give high values]",
O=NN1CCN(N=O)CC1,1.52%,
COC(C)(C)C,26.7%,
CCCCOP(=O)(O)OCCCC,2.04%,
O=CNC(N1CCN(C(NC=O)C(Cl)(Cl)Cl)CC1)C(Cl)(Cl)Cl (stereo not given),-10.6%,
Nc1cnn(-c2ccccc2)c(=O)c1Cl,-12.3%,
CN1CCC(O)(c2ccc(F)cc2)C(C(=O)c2ccc(F)cc2)C1 (stereo not given),"13.4% [at 35.3 µM, hits give high values]",
C[C@]12CC[C@H]3[C@@H](CCC4=CC(=O)CC[C@@]43C)[C@@H]1CC[C@@H]2C(=O)O,"-2.22% [at 35.3 µM, hits give high values]",
N#CC(Cl)(Cl)Cl,15.4%,
Cc1ncsc1CCCl,"-8.75% [at 35.3 µM, hits give high values]",
CS(=O)(=O)c1cc(C(F)(F)F)ccc1C(=O)c1cnoc1C1CC1,-0.973%,
